From PubChem BioAssay
HSF1 activator: increases HSF-1 driven luciferase reporter signal; NIH3T3-HGL HSF-1 luciferase reporter, MG132, 8 h; 100% = twice DMSO control signal; activation, % at 9 µM; actives 1.7% (n = 300,000);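 active = mean replicate activation of at least 50% with a set share of replicates each reaching 50%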;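 also: 0% = median of the neutral control wells and 100% = twice that signal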
esBAF inh: inhibitors of esBAF chromatin remodeling in mouse ES cells; reporter increase, % at 12.5 µM; AID 602393; actives 2% (n = 350,000); Bmi1-luciferase knock-in reporter, 24 h; 100% = twice the neutral-well signal; in the data active = activation above about 40%;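 also: 0% = median of the plate's neutral control wells and 100% = double that signal; a rise in the Bmi1 reporter signal indicates esBAF inhibition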
Wnt act: Wnt/beta-catenin pathway activation; activation, % at 9.35 µM; actives 1.2% (n = 300,000); Wnt/beta-catenin reporter cell assay, activator, plate reader; in the data active = activation above about 30%, passing the limit was not always enough;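 also: 0% = neutral control wells and 100% = positive control wells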
MITF act: increases MITF-driven TRPM1 promoter luciferase signal. SK-MEL-5 TRPM1-promoter luciferase, 24 h; % of positive control, neutral wells = 0. activation, % at 12.5 µM. actives 0.75% (n = 300,000). AID 588334;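 active = mean activation of at least 80% with every replicate also reaching 80%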;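 also: 0% = neutral control wells and 100% = parthenolide positive control wells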
HSF1 inh: HSF1 inhibition; activity change, negative = inhibition, % at 7.5 µM (by protocol); NIH3T3-HGL HSE-luciferase, MG132-induced, luminescence 8 h; active compounds read low; actives 0.77% (n = 300,000); AID 2098;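 active = more than half of replicate wells show activity change below -50%, luminescence cut by over half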;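 also: luciferase reports HSF-1 transcriptional activity via heat shock element; 0% = median of DMSO wells and -100% = zero luminescence signal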
Active calls of the source: *; ? = inconclusive; nt = no result given. Hits are enriched below; roughly 3.9% of the tested compounds scored in any of these assays.

SMILES	HSF1 activator	esBAF inh	Wnt act	MITF act	HSF1 inh
O=[N+]([O-])c1ccc(NN=Cc2ccc(O)cc2)nc1	nt	95.1*	67.4*	44.0	nt
Cc1ccc(C)c(NC(=O)N2CCc3ccccc3C2)c1	30.9	38.2	2.5	28.2	5.4
CS(=O)(=O)c1sc(C#N)c2c1C(=O)CC(c1ccccc1)C2 (centres undefined)	88.5*	nt	-10.1	nt	72.0
N=C1N(/N=C/c2ccccc2)C(=Nc2ccccc2)C(=S)N1c1ccccc1	25.0	59.7*	nt	nt	7.7
CCOC(=O)c1ccc(-c2ccc3c(c2)CCC3)nc1C	35.9	38.2	38.0*	75.8	11.0
CCCC(=O)Nc1ccc(Cl)c(NC(=O)c2cccnc2)c1	-89.3	2.7	nt	-17.1	-86.7*
COc1cccc(NC(=O)N2CCc3nc(Nc4ccc(C(C)C)cc4)ncc3C2)c1	nt	70.3*	-8.2	nt	nt
O=C(Cc1ccccc1)N1C[C@H]2[C@@H](c3ccccc31)[C@@H](CO)N2C(=O)C1CCCC1	nt	-4.7	nt	nt	nt
S=C(Nc1ccccc1Cl)N1CCCC1	-0.6	nt	1.1	-0.4	-6.1
C[C@@H]1CN([C@@H](C)CO)C(=O)c2cc(NC(=O)Nc3ccc(F)cc3)ccc2O[C@@H](C)CCCCO[C@@H]1CN(C)S(=O)(=O)c1ccc(Cl)cc1	nt	-0.7	nt	nt	nt
CN1CCN(Cn2cc(/C=C/C(=O)c3ccccc3)c3ccccc32)CC1	87.0*	62.0*	nt	?	45.5
CN1CCN(C(=O)C[C@H]2CC[C@H]3[C@@H](COC[C@H](O)CN3CC3CC3)O2)CC1	nt	-3.8	nt	nt	nt
Cc1[nH]c2ccc(C(=O)NC3CCC(C)CC3)cc2c1C (centres undefined)	19.5	55.9*	28.0	84.6*	5.2
O=[N+]([O-])c1ccc(O)c(C=NN2CCCCC2)c1	nt	nt	-4.5	nt	nt
COc1cc(OC)cc(C(=O)O/N=C(\N)c2cccc(C)c2)c1	24.4	28.7	5.3	52.1	15.5
Cc1ccc(S(=O)(=O)Nc2ccc3c(c2)C(=O)N([C@@H](C)CO)C[C@H](C)[C@H](CN(C)S(=O)(=O)c2ccccc2)O3)cc1	nt	6.3	nt	nt	nt
O=C(Nc1ccc(F)cc1)NC1CCCCCCC1	36.5	59.1*	12.4	105.2*	14.3
CC(=O)c1ccc(S(=O)(=O)N2CCC(c3nc4ccccc4[nH]3)CC2)cc1	-18.4	3.5	-2.1	-0.3	-13.1
O=[N+]([O-])c1cccc(N/N=C/c2cc([N+](=O)[O-])ccc2O)c1	10.8	nt	4.2	22.6	3.6
COc1ccc(C(=O)N/N=C/c2ccc3cccc(OCc4ccccc4)c3n2)cc1	11.8	64.5*	18.6	24.0	9.9
C[C@H](CO)N1C[C@H](C)[C@@H](CN(C)Cc2ccncc2)OCCCC[C@H](C)Oc2ccc(NS(C)(=O)=O)cc2C1=O	nt	-3.5	nt	nt	nt
CO[C@@H]1CN(C)C(=O)c2ccc(NC(=O)Nc3ccccc3Cl)cc2OC[C@@H](C)N(C(C)=O)C[C@H]1C	nt	0.4	nt	nt	nt
CCCCN(C)C(=O)CCC(=O)Nc1ccc2nc(N3CCOCC3)cc(C)c2c1	6.2	9.4	3.2	nt	3.8
O=C(COC(=O)C12CC3CC(CC(O)(C3)C1)C2)Nc1ccc(Cl)cc1F	nt	16.5	22.8	93.0*	nt
c1ccc2c(c1)COc1c3ncccc3nn1-2	nt	50.3*	7.0	nt	nt
SMILES	HSF1 activator	esBAF inh	Wnt act	MITF act	HSF1 inh
COc1cc(C(=O)Oc2cccc(C=O)c2)cc(OC)c1OC	-11.8	-0.8	nt	2.3	-10.8
COc1ccc(-c2ccc3c(c2)O/C(=C\c2ccsc2)C3=O)cn1	nt	45.4*	11.4	73.0	nt
COc1ccc(C2=NN(C(C#N)c3ccc(OC)cc3)C(c3ccccc3)C2)cc1 (centres undefined)	63.8*	nt	27.6	27.4	42.1
C/C(Cn1nnc([N+](=O)[O-])n1)=N\NC(=O)c1ccccc1	25.8	9.6	1.2	-34.3	9.9
C[C@H](CO)N1C[C@H](C)[C@H](CN(C)C(=O)c2ccncc2)Oc2ncc(-c3ccc(C(=O)N(C)C)cc3)cc2C1=O	nt	-3.7	nt	nt	nt
CC(C)CNC(=S)N1CCN(C(c2ccccc2)c2ccccc2)CC1	19.7	nt	-4.5	-2.0	-4.2
COc1ccc(/C=C2\CC/C(=C\c3ccc(OC)c(OC)c3)C2=O)cc1OC	63.1*	1.9	7.0	-29.6	28.6
COc1cccc(C(=O)NCc2ccc(-c3nc4ccccc4s3)cc2)c1	17.6	51.8*	-0.8	44.6	5.9
O=C(Nc1ccc2c(c1)OCO2)c1ccc(Br)o1	22.6	12.7	15.0	39.4	12.9
O=C(C[C@H]1CC[C@@H]2[C@H](COC[C@@H](O)CN2CC2CCOCC2)O1)NCC1CCCCC1	nt	-1.3	nt	nt	nt
Cc1cccc(-n2ncc3c(N(C)C4CCCCC4)ncnc32)c1	-92.2	-78.9	-2.4	-78.3	-91.3*
